Test results reported in PubChem BioAssay AID1159580 (chemical genetic matrix, 2015).
Values joined by “and” are separate entries in the source; they are usually repeats but may differ in a detail not shown here. Equal entries are not always repeated. Among all 5,500 compounds or so, about 2,000 (36%) were called active. Another 18% or so got no clear call; they are omitted. The list shows a part of the results. Unmarked numbers belong to inactive results. Rule as the data show it: active = normalized growth mostly below about 0.91 (no sharp cut-off); inconclusive = no clear call, values can overlap the other calls; inactive = mostly above about 0.92.

Assay: chemical genetic growth profiling, strain panel (AID 1159580);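 also: tested at 20 µM; growth read once vehicle control cultures reached saturation at 30 °C; 1 = growth at the plate median or of vehicle wells; lower values mean less growth of the strain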
Details: S. cerevisiae deletion strains, growth OD

`Nc1ncnc2c1ncn2C1O[C@H](COP(=O)(O)O)[C@@H](O)[C@H]1O` (stereo partly specified) showed a normalized growth (locus YAL013W, strain DEP1, hits give low values) of 1.01, a normalized growth (locus YAL021C, strain ccr4, hits give low values) of 0.996 and a normalized growth (locus YAL026C, strain drs2, hits give low values) of 1. For the same compound, the normalized growth (locus YAL030W, strain snc1, hits give low values) was 0.997, the normalized growth (locus YBL061C, strain skt5, hits give low values) was 0.999 and the normalized growth (locus YBR009C, strain hhf1, hits give low values) was 0.95. The normalized growth (locus YBR021W, strain FUR4, hits give low values) was 1.01, the normalized growth (locus YBR023C, strain chs3, hits give low values) was 0.99 and the normalized growth (locus YBR171W, strain sec66, hits give low values) was 1. It also gave a normalized growth (locus YBR229C, strain ROT2, hits give low values) of 1.01, a normalized growth (locus YBR231C, strain swc5, hits give low values) of 1.01 and a normalized growth (locus YBR279W, strain paf1, hits give low values) of 0.999. The normalized growth (locus YCL011C, strain gbp2, hits give low values) was 0.991, the normalized growth (locus YCL016C, strain dcc1, hits give low values) was 0.982 and the normalized growth (locus YCL029C, strain bik1, hits give low values) was 0.523 (active). For the same compound, the normalized growth (locus YCL069W, strain vba3, hits give low values) was 0.996, the normalized growth (locus YCR088W, strain abp1, hits give low values) was 0.988 and the normalized growth (locus YDL005C, strain med2, hits give low values) was 1.03. It also gave a normalized growth (locus YDL035C, strain GPR1, hits give low values) of 1.04, a normalized growth (locus YDL040C, strain nat1, hits give low values) of 1 and a normalized growth (locus YDL074C, strain BRE1, hits give low values) of 1.03. It also gave a normalized growth (locus YDL101C, strain DUN1, hits give low values) of 1.01, a normalized growth (locus YDL134C, strain PPH21, hits give low values) of 1.02 and a normalized growth (locus YDL185W, strain tfp1, hits give low values) of 0.992. For the same compound, the normalized growth (locus YDL192W, strain arf1, hits give low values) was 0.811 (active), the normalized growth (locus YDR001C, strain nth1, hits give low values) was 0.997 and the normalized growth (locus YDR069C, strain doa4, hits give low values) was 1.04. The normalized growth (locus YDR101C, strain arx1, hits give low values) was 0.589 (active), the normalized growth (locus YDR137W, strain rgp1, hits give low values) was 1 and the normalized growth (locus YDR150W, strain NUM1, hits give low values) was 1.02. It also gave a normalized growth (locus YDR159W, strain sac3, hits give low values) of 0.95, a normalized growth (locus YDR162C, strain NBP2, hits give low values) of 1.01 and a normalized growth (locus YDR195W, strain ref2) of 1.01. The normalized growth (locus YDR297W, strain sur2, hits give low values) was 1.01, the normalized growth (locus YDR318W, strain mcm21, hits give low values) was 0.73 (active) and the normalized growth (locus YDR334W, strain swr1, hits give low values) was 1. The normalized growth (locus YDR335W, strain msn5, hits give low values) was 1, the normalized growth (locus YDR388W, hits give low values) was 0.209 (active) and the normalized growth (locus YDR392W, strain spt3, hits give low values) was 0.95. For the same compound, the normalized growth (locus YDR502C, strain sam2, hits give low values) was 0.632 (active), the normalized growth (locus YEL003W, strain gim4, hits give low values) was 1 and the normalized growth (locus YEL037C, strain rad23, hits give low values) was 0.993. It also gave a normalized growth (locus YEL061C, strain CIN8 (second series), hits give low values) of 1, a normalized growth (locus YEL061C, strain CIN8, hits give low values) of 1.01 and a normalized growth (locus YER015W, strain faa2, hits give low values) of 0.987. The normalized growth (locus YER016W, strain bim1, hits give low values) was 0.97, the normalized growth (locus YER110C, hits give low values) was 0.798 (active) and the normalized growth (locus YER111C, strain swi4, hits give low values) was 0.991. It also gave a normalized growth (locus YER155C, strain BEM2 (second series), hits give low values) of 1.05, a normalized growth (locus YER155C, strain BEM2, hits give low values) of 1.01 and a normalized growth (locus YER167W, strain BCK2, hits give low values) of 1.03. The normalized growth (locus YFR010W, strain ubp6, hits give low values) was 1.01, the normalized growth (locus YGL078C, strain dbp3, hits give low values) was 0.993 and the normalized growth (locus YGL086W, strain mad1, hits give low values) was 0.74 (active). The normalized growth (locus YGL167C, strain pmr1, hits give low values) was 1, the normalized growth (locus YGL173C, strain kem1, hits give low values) was 0.995 and the normalized growth (locus YGL227W, strain vid30, hits give low values) was 1.01. The normalized growth (locus YGL240W, strain doc1, hits give low values) was 1.04, the normalized growth (locus YGL248W, strain PDE1, hits give low values) was 1.02 and the normalized growth (locus YGL253W, strain hxk2, hits give low values) was 0.972. The normalized growth (locus YGR078C, strain PAC10, hits give low values) was 1.02, the normalized growth (locus YGR135W, strain pre9, hits give low values) was 0.776 (active) and the normalized growth (locus YGR229C, strain SMI1, hits give low values) was 1.03. It also gave a normalized growth (locus YGR252W, strain gcn5, hits give low values) of 0.987, a normalized growth (locus YHR013C, strain ard1, hits give low values) of 0.965 and a normalized growth (locus YHR027C, strain rpn1, hits give low values) of 1. The normalized growth (locus YHR030C, strain SLT2, hits give low values) was 1.01, the normalized growth (locus YHR079C, strain IRE1 (second series), hits give low values) was 0.345 (active) and the normalized growth (locus YHR079C, strain IRE1, hits give low values) was 1.02. The normalized growth (locus YHR094C, strain hxt1, hits give low values) was 0.955, the normalized growth (locus YHR129C, strain ARP1, hits give low values) was 1.01 and the normalized growth (locus YHR142W, strain chs7, hits give low values) was 1.01. For the same compound, the normalized growth (locus YHR200W, strain rpn10, hits give low values) was 0.911 (active), the normalized growth (locus YIL066C, strain RNR3, hits give low values) was 1.03 and the normalized growth (locus YIL073C, strain SPO22, hits give low values) was 1.03. For the same compound, the normalized growth (locus YIL125W, strain kgd1, hits give low values) was 0.999, the normalized growth (locus YIR030C, strain dcg1, hits give low values) was 0.648 (active) and the normalized growth (locus YJL092W, strain hpr5, hits give low values) was 1. For the same compound, the normalized growth (locus YJL095W, strain BCK1 (second series), hits give low values) was 0.996, the normalized growth (locus YJL095W, strain BCK1, hits give low values) was 0.99 and 0.989 and the normalized growth (locus YJL115W, strain asf1, hits give low values) was 0.998. It also gave a normalized growth (locus YJL129C, strain trk1, hits give low values) of 1, a normalized growth (locus YJL134W, strain LCB3, hits give low values) of 1.01 and a normalized growth (locus YJL154C, strain vps35, hits give low values) of 0.999. For the same compound, the normalized growth (locus YJL164C, strain tpk1, hits give low values) was 0.967, the normalized growth (locus YJL166W, strain qcr8, hits give low values) was 1.03 and the normalized growth (locus YJL168C, strain set2, hits give low values) was 0.927 (active). For the same compound, the normalized growth (locus YJL187C, strain SWE1 (second series), hits give low values) was 1.03, the normalized growth (locus YJL187C, strain SWE1, hits give low values) was 0.996 and the normalized growth (locus YJR043C, strain POL32, hits give low values) was 1. It also gave a normalized growth (locus YJR066W, strain TOR1, hits give low values) of 0.965.
